Compound activity (PubChem)
This is a sample that favours compounds with a hit; in the whole collection about 3.9% have one here.
Mot1-301 SUMO: yeast Mot1-301 growth rescue at high temperature, primary screen, SUMOylation pathway inhibitor project, S. cerevisiae, ATP luminescence, 38.5C | S. cerevisiae Mot1-301 growth rescue; percent above DMSO median, 100 means doubled | growth rescue, % at 18.8 µM | hit rate 1% among 320,000 | AID 2716, 2010;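 active means every valid replicate shows activation above 250% relative to neutral control wells; inactive means the rest, any valid replicate at or below 250%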;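 further: OY570 slx delta 5 strain wells were the positive control but not used for scaling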
N-glyco inh: increase of ERlucT glycosylation luciferase signal, primary screen, N-linked glycosylation inhibitor project, D54 ERlucT cells, luminescence, set 2. D54 ERlucT glycosylation luciferase reporter, 24 h; percent of 100 nM tunicamycin response. reporter increase, % at 12.5 µM. hit rate 0.23% among 360,000;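 active means mean luciferase reporter signal, scaled so untreated is 0 and the glycosylation-blocking control 100, at or above a set limit in every replicate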;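 further: luciferase carries N-glycosylation sites so blocking glycosylation raises the light; 0% = median of neutral control wells and 100% = median of 100 nM tunicamycin wells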
CDK5 p35 inh: inhibitors of human CDK5/p35 kinase, primary screen, biochemical, single concentration | Recombinant CDK5/p35, ADP-Glo luminescence, 60 min | hit rate 0.01% among 330,000 | inhibition, % at 10 µM | AID 488839, 2010 | Cyclin-dependent kinase 5 (Homo sapiens) + Cyclin-dependent kinase 5 activator 1 (Homo …;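 active means highest replicate inhibition of at least 50% and at least 75% of replicates reaching 50%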;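 further: plate controls were DMSO neutral control for no effect and GW8510 at 10 µM for full effect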
ALR inh: inhibitors of human ALR sulfhydryl oxidase, primary screen, biochemical, H2O2 detection, HRP-luminol luminescence, single point. FAD-linked sulfhydryl oxidase ALR (Homo sapiens), P55789. purified ALR, DTT oxidation. AID 485317, 2010. inhibition, % (no concentration beside the values). hit rate 3.8% among 290,000;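 active means mean replicate inhibition above about 79%, with every replicate also reaching it, limit read from the data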
Target sequence (P55789 whole entry, looked up): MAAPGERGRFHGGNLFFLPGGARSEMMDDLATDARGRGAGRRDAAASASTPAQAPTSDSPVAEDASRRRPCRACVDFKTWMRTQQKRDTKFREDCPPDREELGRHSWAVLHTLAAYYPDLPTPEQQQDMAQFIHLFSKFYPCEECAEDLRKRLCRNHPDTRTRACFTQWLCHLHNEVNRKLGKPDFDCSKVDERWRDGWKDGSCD
NSD2 HMT inh: NSD2 histone methyltransferase inhibitors, primary screen, biochemical, AlphaScreen, single concentration, set 2; Histone-lysine N-methyltransferase NSD2 (Homo sapiens), O96028; hit rate 0.54% among 310,000; NSD2 peptide methylation, 120 min; inhibition, % at 12.5 µM; AID 743445, 2014; in the data active means inhibition above about 50%
Casp6 inh: human caspase-6 inhibitors, primary screen, biochemical, VEID-R110 fluorescence, single point, set 2; P55212; hit rate 0.53% among 350,000; inhibition, % at 12.5 µM; purified caspase-6, Z-VEID-R110 cleavage fluorescence;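 active means mean inhibition across replicates at least about 35%, with every replicate also reaching that limit, limit read from the data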;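 further: 0% = median of neutral control wells and 100% = no fluorescence left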
Target sequence (P55212 24-179 limits assumed): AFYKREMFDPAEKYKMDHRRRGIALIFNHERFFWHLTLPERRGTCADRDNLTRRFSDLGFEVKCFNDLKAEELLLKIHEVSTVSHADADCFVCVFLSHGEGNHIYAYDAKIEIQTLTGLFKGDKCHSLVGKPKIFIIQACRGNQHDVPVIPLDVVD
Target sequence (P55212 194-293 limits assumed): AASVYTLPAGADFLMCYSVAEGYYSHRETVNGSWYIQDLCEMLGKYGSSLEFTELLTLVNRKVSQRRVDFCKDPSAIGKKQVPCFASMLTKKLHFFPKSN
An asterisk follows results filed as active; i = inactive; ? = inconclusive; . = not tested or not shown.

SMILES	Mot1-301 SUMO	N-glyco inh	CDK5 p35 inh	ALR inh	NSD2 HMT inh	Casp6 inh
CCS(=O)(=O)c1nn2c(N)c(/C=C3/C=CC(=O)C(OC)=C3)c(=O)nc2s1	215	1	1	100*	4	.
CO[C@@H]1CN(C)C(=O)c2ccc(NC(=O)c3cnccn3)cc2OC[C@@H](C)N(CCc2ccccc2)C[C@H]1C	.	.	.	.	.	1
COc1ccc(-c2csc(N)n2)cc1	12	-1	0	.	1	.
O=C(OCc1nnc(-c2ccccc2)o1)c1ccc(Br)o1	-12	1	2	-1	2	-1
CN(C)CC(=O)N[C@@H]1CC[C@H](CC(=O)NCCN2CCCCC2)O[C@@H]1CO	.	.	.	.	.	2
Cc1oc(-c2ccccc2Cl)nc1CS(=O)CC(=O)N1CCN(c2ccccc2)CC1 (centres undefined)	-15	5	.	99*	13	24
C[C@H](CO)N1C[C@H](C)[C@H](CN(C)S(=O)(=O)c2ccc(F)cc2)OCCCC[C@H](C)Oc2ccc(NC(=O)c3ccccc3)cc2C1=O	.	.	.	.	.	-1
COC(=O)c1ccc(C)c(NC(=O)CN(c2cc(OC)ccc2OC)S(C)(=O)=O)c1	-17	74*	-1	-38	4	.
Cc1ccc2[nH]c(-c3cccc(N)c3)cc2c1	-29	-5	-1	98*	9	.
Cn1cccc1CC(=O)NNC(=S)NC(=O)c1ccc(F)cc1	19	2	-2	95*	1	0
C[C@H](CO)N1C[C@H](C)[C@@H](CN(C)CC2CC2)Oc2c(NS(=O)(=O)c3cccs3)cccc2C1=O	.	.	.	.	.	-1
COc1ccc(S(=O)(=O)CCC(=O)N2CCN(c3ccc([N+](=O)[O-])cc3)CC2)cc1	4	0	0	3	2	0
O=C(CCCc1c[nH]c2ccccc12)Nc1ccc(S(=O)(=O)Nc2ncccn2)cc1	759*	-1	0	.	0	0
C[C@H](CO)N1C[C@H](C)[C@@H](CN(C)C(=O)CN(C)C)Oc2ncc(C#Cc3ccccc3)cc2C1=O	.	.	.	.	.	-2
COc1ccc(NC(=O)Nc2ccc3nonc3c2)cc1	12	0	.	-2	1	-1
O=C(CCn1cccn1)N1CCCC(Nc2ccc(F)c(F)c2)C1 (centres undefined)	.	0	.	.	-4	0
COc1cccc(-c2ccc([C@H]3[C@@H](CO)N4CCCCN(CC5CCOCC5)C[C@H]34)cc2)c1	.	.	.	.	.	0
COc1ccccc1NC(=O)Nc1ccccc1C#N	4	0	-1	-11	0	1
COc1ccccc1-n1c(CNC(=O)c2ccc(S(=O)(=O)N3CCCCC3)cc2)n[nH]c1=S	-3	2	0	?	1	40*
COc1ccc(N2CCN(S(=O)(=O)CCNS(=O)(=O)c3ccccc3)CC2)cc1	-24	-1	-1	6	0	4
CCc1cc(=O)oc2c(CN3CCCC3)c(O)c(Cl)cc12	22	-1	-1	5	1	.
CN(C)c1ccc(NC(=O)N2CCOCC2)cc1	-8	2	4	99*	-1	.
O=C(CN1C(=O)S/C(=C\c2ccc(Cl)cc2)C1=O)NCCCn1ccnc1	-3	0	0	-13	24	-1
Cc1cc(SCC(=O)Nc2ccc(O)cc2)n2nc(C)c(-c3ccccc3)c2n1	-19	0	2	99*	-2	-1
NS(=O)(=O)c1ccc(N=C2C(=O)Nc3ccccc32)cc1	1	3	-1	75	.	1
SMILES	Mot1-301 SUMO	N-glyco inh	CDK5 p35 inh	ALR inh	NSD2 HMT inh	Casp6 inh
Cc1noc(C)c1S(=O)(=O)N(C)C[C@H]1Oc2ccc(NC(=O)C3CCCCC3)cc2CC(=O)N([C@H](C)CO)C[C@@H]1C	.	.	.	.	.	-1
Cc1ccc2[nH]c3c(c2c1)CCc1cn[nH]c1-3	144	8	1	99*	6	.
CC(C)NC(=O)c1onc(CSc2cccc3ccccc23)c1C(=O)O	154	1	-2	98*	.	-1
COc1ccc2c3c([nH]c2c1)[C@H](CO)N(C(=O)C1CCCCC1)CC31CN(C(=O)NC(C)C)C1	.	.	.	.	.	-2
COc1ccc(N(C)S(=O)(=O)c2cccc(C(=O)Nc3nc(C)cs3)c2)cc1	-1	1	-1	97*	2	-3
Cc1ccc(-n2c(SCC(=O)N3CCCC3)nc3c(c2=O)SCC3)cc1	.	.	.	87*	.	.
O=c1c2ccccc2nc(COc2ccccc2)n1/N=C/c1ccc(O)cc1O	-5	-7	0	77*	0	3
C/C=C/c1ccc([C@H]2[C@@H](CO)N(C(=O)CC)[C@H]2CN(C)Cc2cncnc2)cc1	.	.	.	.	.	1
O=C1NC(=S)S/C1=C\c1ccc(SCc2ccco2)o1	47	-2	0	99*	.	.
CCN(CC)CCN1c2ccccc2Sc2ccccc21	4	0	0	100*	12	-9
CN1C(=O)CC(N2CCN(c3ccc(Cl)cc3)CC2)C1=O (centres undefined)	6	1	0	98*	.	-3
COc1ccc(S(=O)(=O)N2C[C@@H](O)COC[C@H]3O[C@@H](CC(=O)NCc4ccc(Cl)c(Cl)c4)CC[C@@H]32)cc1	.	.	.	.	.	-1
CC(OC(=O)c1cc(=O)c2ccccc2o1)C(=O)Nc1ccc(N(C)C)cc1 (centres undefined)	.	1	-2	.	1	-2
COc1cccc(CNc2nc3ccccc3n2CCN2CCCCC2)c1OC	-11	-5	1	99*	6	.
C=CCc1cccc(CNc2ccc(Br)cc2)c1O	.	-7	0	98*	3	-3
O=C(c1ccc2ccccc2c1)N1CCN(c2ccc(O)cc2)CC1	22	-4	0	.	10	.
COc1cccc(-c2nnc(SCC(=O)N3CCCc4ccccc43)o2)c1	135	4	1	87*	0	.
Nn1c(Cc2cccc3ccccc23)nnc1SCc1ccccc1Cl	6	-3	-1	87*	-2	.
CN(C)CC(O)CN(c1ccccc1)c1ccccc1 (centres undefined)	-7	1	.	99*	3	1
CCC(C)Nc1nc2c(c(=O)n(C)c(=O)n2C)n1Cc1cccc(C)c1 (centres undefined)	7	-1	-2	97*	-3	.
Cc1cccc(NS(=O)(=O)c2cccc(C(=O)NCC3(N4CCCCC4)CCCCC3)c2)c1	i	-4	12	-9	0	2
